# Data as given in PubChem BioAssay (NCI).
# Several values for one entry are separate records, joined by “and”; a condition that tells them apart may be missing. Equal entries are not always repeated. Compounds without any hit were thinned out: in the full panel of roughly 83,000, 20% have a hit.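 Each cell line was grown in a 96-well plate and treated with one concentration of compound for 48 hours. Values below 10 were considered active.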 Activity calls are given as the source filed them. Where a SMILES comes first, the peptide text is derived from it. The star is where a group is joined. Trt = c1ccc(C(c2ccccc2)(c2ccccc2)*)cc1; Cbz = O=C(OCc1ccccc1)*
# System: SNB-19 CNS
# Assay: NCI-60 one-dose screen, 48 h (100 = growth as untreated, 0 = no growth, -100 = all killed)
# Details: 10 µM
# Experimental: Growth inhibition of the SNB-19 human tumor cell line is measured as a screen for anti-cancer activity. Cells are grown in 96 well plates and exposed to the test compound for 48 hours. Compounds are tested at a single concentration, which is 10^-5 M for most compounds. The reported endpoint is percent growth (GI% or GIPRCNT), where numbers from 0 - 100% represent growth inhibition, and numbers from -100% - 0 represent cell death. For example, a value of 40 represents 60% growth inhibition. A value of 0 means no net growth occurred over the course of the experiment. A value of -40 indicates 40% of cells at the beginning of the experiment died by the end of the experiment. A value of -100 means all cells are dead at the end of the experiment.
# NCI-60 Human Tumor Cell Lines Screen was performed using the standard one-dose NCI protocol, which is described in more detail at https://dtp.cancer.gov/discovery_development/nci-60/default.htm.
# Compounds with GIPRCNT values below 10 were considered active. Activity score was based on GIPRCNT using the following formula: […]
# Score is 0 for GIPRCNT values of 100 or above, 50 for GIPRCNT values of 0, and 100 for GIPRCNT values of -100.
row,Compound,growth
1,O=C(Nc1cccc(Br)c1)Oc1cccc2cccnc12,100% (inactive)
2,COc1ccc(-c2cscc2N)cc1,82.9% (inactive)

# Same assay, conditions: 10 µM unless noted
row,Compound,growth
1,CCCCCCCCCCCCCCCCCCOP(=O)([O-])OC1CC[N+](C)(C)CC1,-29.2% (active) and -65.1% (active)
2,CCCCCCCCCCCCCCNCc1ccccc1,85.6% (inactive)
3,CNc1ccc2c(c1)c1ccccc1n2C,111% (inactive)
4,CC(=O)ON=C1C=CC(=C(C#N)c2ccccc2)C=C1,82.5% (inactive)
5,Cc1c2ccccc2c(C)c2c1ccc1ccccc12,103% (inactive)
6,COc1cc(/C=C(/C)C[N+](=O)[O-])ccc1O,97.8% (inactive)
7,C[n+]1c(/C=C/c2ccc([N+](=O)[O-])cc2)ccc2ccccc21,108% (inactive)
8,CN(Cc1cnc2nc(N)nc(N)c2n1)c1ccc(C(=O)NC(CCC(=O)O)C(=O)O)cc1 (stereo not given),47.2% (inactive)
9,Cc1ccc(NS(=O)(=O)c2ccc(C)cc2)cc1,106% (inactive) and 102% (inactive)
10,O=C(/C=C\c1ccccc1)N1c2ccccc2CC1c1c[nH]c2ccccc12 (stereo not given),85.8% (inactive)
11,Oc1c(Cl)cc(Cl)c2cccnc12,57.4% (inactive) and 38.9% (inactive)
12,NC(N)=N/N=C/c1ccc([N+](=O)[O-])o1,99.9% (inactive)
13,COC(=O)C(CSC(c1ccccc1)(c1ccccc1)c1ccccc1)NC(=O)C(CC(N)=O)NC(=O)OCc1ccccc1 (stereo not drawn) (Cbz-Asn-Cys(Trt)-OMe; configuration not given here),56.2% (inactive)
14,CC(=Nc1ccc(N(C)C)cc1)c1ccccc1,45% (inactive)
15,C/C=C1\SC(=S)NC1=O,102% (inactive)
16,CC1=CC(O)C2CC1C2(C)C (stereo not given),103% (inactive) and 116% (inactive)
17,O=C(Nc1ccc(F)cc1)ON=C1CCCCC1,94% [100 µM] (inactive)
18,C=C(Cl)C(=NC(C)(C)C)Nc1ccccc1C,95.3% (inactive)

row,Compound,growth
1,COC(=O)c1nc(=S)[nH]c(C(=O)OC)c1C(=O)c1ccc2ccccc2c1,94.7% (inactive)
2,O=C(/C=C/c1cccc(Cl)c1)c1ccccc1,89.3% (inactive) and 76.4% (inactive)
3,CCN(CC)CC(C)(C)C(=O)/C=C/c1ccc(Cl)c(Cl)c1,-30.1% (active)
4,CNC(=O)N/N=C/c1ccc([N+](=O)[O-])o1,94.9% (inactive)
5,CCCCCCCCCCCCCCCCN(CC)CC,-87.9% (active)
6,O=C(Nc1ccccc1)Oc1c(Cl)c(Cl)c(Cl)c(Cl)c1Cl,93.5% (inactive) and 100% (inactive)
7,CN(C)CCOc1ccc2c(c1)C(=O)/C(=C\c1ncc([N+](=O)[O-])n1C)C2,-39.2% (active)
8,Cc1cc(N)c2ccccc2[n+]1CCCCCCCCCC[n+]1c(C)cc(N)c2ccccc21,21.3% (inactive) and 12.5% (inactive)
9,COc1cc(/C=C/C(C)=O)ccc1O,98.3% (inactive) and 112% (inactive)
10,N#CC1C(=O)SC2c3ccccc3C(=O)c3ccccc3C12 (stereo not given),99.4% (inactive)
11,C=CCOc1ccc(N=NC(C#N)C#N)cc1,94% (inactive)
12,O=C1c2ccccc2C(=O)c2sc(Nc3ccc(Cl)cc3)nc21,79.5% (inactive)
13,S=C(N/N=C/c1ccccn1)Nc1ccccn1,50.5% (inactive)
14,NC1=CC(=O)c2ccccc2C1=O,96.3% (inactive)
15,Oc1ccc(/C=N/NC(=S)Nc2ccccc2)nc1,42% (inactive)
16,CN1c2ccccc2C(C)(C)C12C=Cc1cc(O)ccc1O2 (stereo not given),61.1% (inactive)
17,O=C(Oc1cccc2cccnc12)c1ccccc1,93.7% (inactive) and 108% (inactive)
18,N#CSCc1ccc(CSC#N)c(Cl)c1,84% (inactive)

# Same assay, conditions: 100 µM
row,Compound,growth
1,O=C(Nc1cccc(Br)c1)Oc1cccc2cccnc12,48.7% (inactive)
2,COc1ccc(-c2cscc2N)cc1,57.6% (inactive)
